From PubChem BioAssay (NCI) come the findings set out here.

Common to all, as to test: NCI-60 one-dose screen, 48 h (100 = growth as untreated, 0 = no growth, -100 = all killed)
One assay has as its system NCI-H23 lung. To be noted: 10 µM unless noted.
For another assay, the system named is NCI-H226 lung. The following applies: 10 µM unless noted.
Another assay relates to NCI-H322M lung. The following applies: 10 µM unless noted.
The next assay concerns HOP-62 NSCLC. The following applies: 10 µM unless noted.
The test system of a further assay is NCI-H460 lung. The following applies: 10 µM unless noted.
In the next assay the test system is NCI-H522 lung. The following applies: 10 µM unless noted.
The test system of the next assay is A549/ATCC NSCLC. To be noted: 10 µM unless noted.
In another assay the test system is 786-0 renal. The following applies: 10 µM unless noted.
The test system of the next assay is COLO 205 colon. To be noted: 10 µM unless noted.
A further assay deals with DU-145 prostate. The following applies: 10 µM unless noted.
For the next assay, the system named is K-562 leukemia. The following applies: 10 µM unless noted.
The next assay concerns MALME-3M melanoma. To be noted: 10 µM unless noted.
Another assay has as its system MDA-MB-231 breast. To be noted: 10 µM unless noted.
Another assay has as its system RXF 393 renal. To be noted: 10 µM unless noted.
Another assay has as its system SF-268 CNS. The following applies: 10 µM unless noted.
A further assay has as its system SF-295 CNS. The following applies: 10 µM unless noted.
Another assay has as its system SF-539 CNS. The following applies: 10 µM unless noted.
In another assay the test system is UACC-257 melanoma. To be noted: 10 µM.
The next assay concerns M14 melanoma. The following applies: 10 µM unless noted.

This is part of a sample that, as a whole, favours compounds with a hit. Of some 83,000 tested, about 20% had one in any assay.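 Negative percent growth values reflect cell death: -40 means 40% of the cells present at the start died, and -100 means all died.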 A number with no mark means an inactive call. The source made the active and inactive calls. How the source made its calls: active means growth percent below 10; inactive means the rest.

As for `COc1cc(C2CC(c3ccc(Nc4nc(NCCO)nc(Nc5ccc(Cl)cc5)n4)cc3)=Nc3c(N)nc(N)nc3N2)cc(OC)c1OC` (stereo unspecified), the growth in the assay on NCI-H23 lung is 74%; in the assay with NCI-H226 lung, 81.7%; with NCI-H322M lung it was 82.2%; in the assay on HOP-62 NSCLC it was 43.3%; with NCI-H460 lung, 56.3%; with NCI-H522 lung, 60.7%. Further, the growth with A549/ATCC NSCLC was 103%; with 786-0 renal, 46.9%; with COLO 205 colon, 90.4%; with DU-145 prostate it was 65.7%; in the assay on K-562 leukemia, 16.4%; in the assay with MALME-3M melanoma it was 85.7%. The growth is 60.6% in the assay with MDA-MB-231 breast; 45% with RXF 393 renal; 63% in the assay with SF-268 CNS; 77.6% with SF-295 CNS; 80.1% in the assay with SF-539 CNS; 92.1% with UACC-257 melanoma. Besides, the growth in the assay with M14 melanoma is 81.2%.
In the case of `CS(=O)c1nccc(-c2c(-c3ccc(F)c(OCc4ccc(F)cc4)c3)nc3sccn23)n1` (stereo unspecified), the growth with NCI-H23 lung is 61.6%; in the assay on NCI-H226 lung it was 95.3%; with NCI-H322M lung, 62.7%; in the assay on HOP-62 NSCLC, 100%; in the assay with NCI-H460 lung, 35.6%; in the assay on NCI-H522 lung, -51.8% (active). For the same molecule, the growth in the assay with A549/ATCC NSCLC is 102%; in the assay on 786-0 renal it was 100%; in the assay with COLO 205 colon, 100%; in the assay with DU-145 prostate, -9.49% (active); with MALME-3M melanoma it was 92.3%; with MDA-MB-231 breast, 67.8%. Besides, the growth is 87.6% in the assay on RXF 393 renal; 100% in the assay with SF-268 CNS; 97.8% in the assay with SF-295 CNS; 88.4% in the assay with SF-539 CNS; -24.6% (active) in the assay with UACC-257 melanoma; 81.6% in the assay with M14 melanoma.
For the molecule `C#Cc1ccc(NC(=O)c2ccc(/C=C/C(=O)c3nccn3C)cc2)c(F)c1`, the growth in the assay on NCI-H23 lung is 11.4%; in the assay on NCI-H226 lung, 42.8%; in the assay with NCI-H322M lung it was 19.8%; in the assay with HOP-62 NSCLC it was 2.11% (active); with NCI-H460 lung it was 6.28% (active); in the assay on NCI-H522 lung it was 20.4%. Also, the growth was 37.7% in the assay on 786-0 renal; 73% with COLO 205 colon; 27.5% in the assay with DU-145 prostate; 12% in the assay with K-562 leukemia; 89.8% with MALME-3M melanoma; 23.6% in the assay on MDA-MB-231 breast. The growth in the assay with RXF 393 renal was 10.5%; in the assay with SF-268 CNS, 28%; in the assay with SF-295 CNS, 26.1%; in the assay with SF-539 CNS, -22.5% (active); in the assay with UACC-257 melanoma, 64.7%.
For `O=C(/C=C/c1cn(-c2ccccc2)nc1-c1ccc(Cl)cc1)c1cc2ccccc2oc1=O`, the growth in the assay on NCI-H23 lung is 78.3%; with NCI-H226 lung it was 66.1%; in the assay with NCI-H322M lung, 77.7%; in the assay with HOP-62 NSCLC it was 82.4%; with NCI-H460 lung, 54.6%; in the assay with NCI-H522 lung it was 71%. In addition, the growth in the assay with A549/ATCC NSCLC is 88.7%; with 786-0 renal, 46%; with COLO 205 colon, 84.9%; with DU-145 prostate, 63.7%; with K-562 leukemia, 58.4%; in the assay with MALME-3M melanoma, 66%. Besides, the growth with MDA-MB-231 breast was 55%; in the assay on RXF 393 renal, 95.7%; with SF-268 CNS, 90.8%; with SF-295 CNS it was 48%; in the assay on SF-539 CNS, 68.4%; in the assay on UACC-257 melanoma, 93.5%. In addition, the growth in the assay with M14 melanoma was 72.8%.
Turning to `O=C(N/N=C\c1ccc(Cl)cc1)c1ccc2nc(-c3ccc(Br)cc3)[nH]c2c1`, the growth in the assay on NCI-H23 lung was -36% (active); in the assay on NCI-H226 lung, 9.5% (active); in the assay on NCI-H322M lung, 41.3%; in the assay on HOP-62 NSCLC, -42.5% (active); in the assay with NCI-H460 lung it was -76.4% (active); in the assay with NCI-H522 lung it was 10.5%. Moreover, the growth is -51.7% (active) with A549/ATCC NSCLC; -73.7% (active) in the assay on 786-0 renal; -33.4% (active) in the assay with COLO 205 colon; -1.02% (active) in the assay with DU-145 prostate; 2.78% (active) with K-562 leukemia; -59% (active) in the assay on MALME-3M melanoma. Moreover, the growth was 18.2% in the assay on MDA-MB-231 breast; -46.6% (active) in the assay with RXF 393 renal; 11.9% in the assay with SF-268 CNS; -37.8% (active) in the assay on SF-295 CNS; -5.56% (active) with SF-539 CNS; 3.89% (active) in the assay on UACC-257 melanoma. Further, the growth in the assay on M14 melanoma is -45.6% (active).
For `N#C/C(=C\c1ccc(N2CCCCC2)cc1)C(=O)Nc1sc2c(c1C#N)CCC2`, the growth was 93.8% with NCI-H23 lung; 88.1% in the assay on NCI-H226 lung; 99.4% with NCI-H322M lung; 94.7% with HOP-62 NSCLC; 74.8% in the assay with NCI-H460 lung; 92.7% in the assay on NCI-H522 lung. Moreover, the growth in the assay on A549/ATCC NSCLC is 90.6%; with 786-0 renal, 101%; in the assay with COLO 205 colon, 118%; in the assay on DU-145 prostate, 101%; in the assay on K-562 leukemia, 90.7%; in the assay with MALME-3M melanoma, 100%. Also, the growth is 96.4% in the assay with MDA-MB-231 breast; 83.5% in the assay with RXF 393 renal; 90.3% in the assay with SF-268 CNS; 95.8% with SF-295 CNS; 89.6% in the assay with SF-539 CNS; 91.7% in the assay on UACC-257 melanoma.
Take `COc1ccccc1N1CCN(C2=NN=C(c3cccc(Cl)c3)c3ccccc3C2)CC1`: the growth in the assay on NCI-H23 lung was 31.6%; in the assay on NCI-H226 lung, 57.5%; with NCI-H322M lung it was 37%; with HOP-62 NSCLC, 34.3%; in the assay with NCI-H460 lung, 1.95% (active); with A549/ATCC NSCLC, 17.2%. Further, the growth in the assay with 786-0 renal is 27%; in the assay with COLO 205 colon it was -38.7% (active); in the assay on DU-145 prostate it was 2.18% (active); in the assay on K-562 leukemia, 3.9% (active); in the assay with MALME-3M melanoma it was 44.9%; in the assay on MDA-MB-231 breast, -3.39% (active). The growth with SF-268 CNS was 22.6%; in the assay on SF-295 CNS it was 19.3%; in the assay on SF-539 CNS it was -11.6% (active); in the assay with UACC-257 melanoma, 56.3%; with M14 melanoma it was 6.83% (active).
For the molecule `NC(=S)N/N=C(/C=C/c1cn(-c2ccccc2)nc1-c1ccc(Cl)cc1)c1cc2ccccc2oc1=O`, the growth in the assay with NCI-H23 lung is 46.5%; with NCI-H226 lung, 62.2%; in the assay on NCI-H322M lung it was 60%; in the assay with HOP-62 NSCLC, 43%; with NCI-H460 lung, 18.3%; in the assay with NCI-H522 lung it was 46.9%. The growth with A549/ATCC NSCLC is 41.4%; in the assay on 786-0 renal, 58.1%; in the assay on COLO 205 colon it was 38.1%; in the assay on DU-145 prostate, 57.7%; in the assay with K-562 leukemia it was 20.8%; in the assay on MALME-3M melanoma, 71.2%. The growth in the assay on MDA-MB-231 breast was 48.9%; in the assay with RXF 393 renal, 106%; with SF-268 CNS, 52.9%; with SF-295 CNS, 25.2%; with SF-539 CNS, 51.1%; in the assay on UACC-257 melanoma, 76.3%. Besides, the growth in the assay on M14 melanoma was 54.1%.
